Consider 10 molecules from PubChem BioAssay (EPA / NIEHS).

Assay [1] deals with human Peroxisome Proliferator-activated Receptor delta (PPARd), PPARD (gene 5467) (UniProt Q03181). Description: ATG_PPARd_TRANS: Attagene TRANS-FACTORIAL HepG2 Assay for human Peroxisome Proliferator-activated Receptor delta (PPARd) (AID 2283002; active = hit-call score of the fitted dose curve at least 0.9, where 1 is the maximum). In outline:
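HepG2 cells transiently transfected with GAL4-UAS multiplexed reporter units driven by exogenous chimeric NR-GAL4 proteins; 24 h compound exposure. Reporter mRNA measured by RT-PCR, 6-FAM primer extension, HpaI digestion and capillary electrophoresis; gain of signal fitted relative to DMSO.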

Read-out in assay [2]: Intercellular Adhesion Molecule 1 (ICAM1), ICAM1 (gene 3383)
Description: BSK_3C_ICAM1: BioMAP Diversity Plus: 3C Assay for Intercellular Adhesion Molecule 1 (ICAM1) Biomarker Activity (AID 2283003). The following applies: primary human endothelial cells (HUVEC); actives raise or lower the signal. In outline: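 Using DMSO as baseline, bidirectional curve fitting was applied to ICAM-1 ELISA signals from HUVEC in the 3C system, measured 24 h after compound addition.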

The nature of assay [3]: BSK_3C_Proliferation: Cell Proliferation Assessment in the BioMAP Diversity Plus: 3C Assay (AID 2283006).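 For AC50: potency may reflect either rise or fall in cell number versus DMSO.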 The settings on record: primary human endothelial cells (HUVEC). In outline: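 Measured here: sulforhodamine B (0.1%) staining of TCA-fixed sub-confluent umbilical vein endothelial cultures 48 h post-dosing, absorbance 560 nm. DMSO served as negative control and baseline; both signal gain and loss were modelled.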

Assay [4] has as its target human Retinoic Acid Receptor gamma (RARg), RARG (gene 5916) (UniProt P13631). Description: ATG_RARg_TRANS: Attagene TRANS-FACTORIAL HepG2 Assay for human Retinoic Acid Receptor gamma (RARg) (AID 2283009; active = hit-call score of the fitted dose curve at least 0.9, where 1 is the maximum). The gist of the method: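 Gain-of-signal relative to DMSO is reported from fluorescent capillary electrophoresis of RT-PCR reporter products. These came from HepG2 cells expressing transfected RARg-GAL4 chimeras with UAS reporters, harvested 24 h after dosing.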

The target of assay [5] is human Retinoid X Receptor beta (RXRb), RXRB (gene 6257) (UniProt P28702). Briefly: ATG_RXRb_TRANS: Attagene TRANS-FACTORIAL HepG2 Assay for human Retinoid X Receptor beta (RXRb) (AID 2283013; active = hit-call score of the fitted dose curve at least 0.9, where 1 is the maximum). The gist of the method: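 After a 24 h incubation with test chemical, transfected HepG2 cells carrying NR-Gal4 fusions and GAL4-UAS reporter transcription units yield RNA whose reporter cDNA is FAM-labelled, HpaI-cut and sized by capillary electrophoresis; increases over DMSO are scored.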

Read-out in assay [6]: Interleukin-1 alpha (IL1a), IL1A (gene 3552)
Briefly: BSK_BE3C_IL1a: BioMAP Diversity Plus: BE3C Assay for Interleukin-1 alpha (IL1a) Biomarker Activity (AID 2283016). The following applies: primary human bronchial epithelial cells; actives raise or lower the signal. The gist of the method: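 Measured in human lung primary bronchial epithelial cells: IL-1a by ELISA at 24 h after dosing, with bidirectional fitting against DMSO.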

Read-out in assay [7]: Monocyte Chemoattractant Protein-1 (MCP1), CCL2 (gene 6347)
Briefly: BSK_3C_MCP1: BioMAP Diversity Plus: 3C Assay for Monocyte Chemoattractant Protein-1 (MCP1) Biomarker Activity (AID 2283017). The following applies: primary human endothelial cells (HUVEC); actives raise or lower the signal. The gist of the method:
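HUVEC, 3C system; 24 h chemical exposure; MCP-1 by ELISA; bidirectional curve fit vs DMSO baseline.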

Read-out in assay [8]: Monocyte Chemoattractant Protein-1 (MCP1), CCL2 (gene 6347)
Briefly: BSK_4H_MCP1: BioMAP Diversity Plus: 4H Assay for Monocyte Chemoattractant Protein-1 (MCP1) Biomarker Activity (AID 2283018). The settings on record: primary human endothelial cells (HUVEC); actives raise or lower the signal. In outline:
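Primary human umbilical vein endothelium is exposed to chemical for 24 h before MCP-1 is assayed by ELISA. Concentration-response fitted bidirectionally relative to DMSO.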

Read-out in assay [9]: Human Leukocyte Antigen - DR isotype (HLADR), HLA-DRA (gene 3122)
Briefly: BSK_3C_HLADR: BioMAP Diversity Plus: 3C Assay for Human Leukocyte Antigen - DR isotype (HLADR) Biomarker Activity (AID 2283019).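 For outcome: ELISA of cell-surface HLA-DR on HUVEC 24 h after dosing.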 The following applies: primary human endothelial cells (HUVEC); actives raise or lower the signal. In outline: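 HUVEC, 3C stimulation, 24 h post-dose; HLA-DR by ELISA; bidirectional curve fit vs DMSO baseline; gain or loss of signal scored.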

Read-out in assay [10]: Interleukin-8 (IL8), CXCL8 (gene 3576)
Description: BSK_3C_IL8: BioMAP Diversity Plus: 3C Assay for Interleukin-8 (IL8) Biomarker Activity (AID 2283020). The settings on record: primary human endothelial cells (HUVEC); actives raise or lower the signal. The gist of the method:
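Using DMSO-treated wells as the baseline, bidirectional curve fitting was applied to ELISA-measured IL-8 from human umbilical vein endothelial cultures sampled 24 h after compound addition.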

Read-out in assay [11]: Monokine induced gamma interferon (MIG), CXCL9 (gene 4283)
Briefly: BSK_3C_MIG: BioMAP Diversity Plus: 3C Assay for Monokine induced gamma interferon (MIG) Biomarker Activity (AID 2283021). The settings on record: primary human endothelial cells (HUVEC); actives raise or lower the signal. In outline: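 ELISA-measured MIG in dosed HUVEC 3C cultures at 24 h, analysed by bidirectional fitting with DMSO defining baseline activity.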

For assay [12], the target named is Retinoic acid receptor RXR-alpha (Homo sapiens) (UniProt P19793). Description: ATG_RXRa_TRANS: Attagene TRANS-FACTORIAL HepG2 Assay for human Retinoid X Receptor alpha (RXRa) (AID 2283012; active = hit-call score of the fitted dose curve at least 0.9, where 1 is the maximum). In outline: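 Chimeric NR-GAL4 trans-activation in HepG2, 24 h treatment; reporter transcripts quantified by fluorescence on capillary electrophoresis, analysed for upward change from DMSO.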

Read-out in assay [13]: E-selectin (Homo sapiens) (UniProt P16581)
Description: BSK_3C_Eselectin: BioMAP Diversity Plus: 3C Assay for Eselectin Biomarker Activity (AID 2283015).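 Note: cell surface E-selectin protein quantified by ELISA 24 h after dosing.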 The settings on record: primary human endothelial cells (HUVEC); actives raise or lower the signal. In outline:
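HUVEC, 3C stimulation; compound exposure 24 h; E-selectin by ELISA; gain- or loss-of-signal fitted bidirectionally vs DMSO baseline.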

The target in assay [14] is Nuclear receptor subfamily 1 group I member 2 (Homo sapiens) (UniProt O75469). Briefly: ATG_PXR_TRANS: Attagene TRANS-FACTORIAL HepG2 Assay for human Pregnane X Receptor (PXR) (AID 2283008; active = hit-call score of the fitted dose curve at least 0.9, where 1 is the maximum). The gist of the method: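 HepG2 transfected (FuGene 6) with GAL4-UAS reporter units + PXR-Gal4 chimera; dosed 24 h. Total RNA → oligo(dT) RT → PCR → 6-FAM primer extension → HpaI cut → CE. Gain-of-signal vs DMSO.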

In assay [15] the target is human RAR-related Orphan Receptor beta (RORb), RORB (gene 6096) (UniProt Q92753). Briefly: ATG_RORb_TRANS: Attagene TRANS-FACTORIAL HepG2 Assay for human RAR-related Orphan Receptor beta (RORb) (AID 2283010; active = hit-call score of the fitted dose curve at least 0.9, where 1 is the maximum). In outline: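 Multiplexed transcription-factor reporter assay: HepG2 cells transiently carrying NR-Gal4/GAL4-UAS constructs, 24 h treatment, mRNA quantified by RT-PCR plus capillary electrophoresis fluorescence; activity scored as induction over DMSO.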

For assay [16], the target named is human RAR-related Orphan Receptor gamma (RORg), RORC (gene 6097) (UniProt P51449). Description: ATG_RORg_TRANS: Attagene TRANS-FACTORIAL HepG2 Assay for human RAR-related Orphan Receptor gamma (RORg) (AID 2283011; active = hit-call score of the fitted dose curve at least 0.9, where 1 is the maximum). The gist of the method: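 Transient MRTU transfection of HepG2 (TRANS format, exogenous NR-Gal4 chimera). 24 h dosing. Total RNA → oligo(dT) RT → PCR → 6-FAM labelling → HpaI cut → CE. Gain vs DMSO.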

Assay [17] deals with human Thyroid Receptor alpha (THRa1), THRA (gene 7067) (UniProt P10827). Description: ATG_THRa1_TRANS: Attagene TRANS-FACTORIAL HepG2 Assay for human Thyroid Receptor alpha (THRa1) (AID 2283014; active = hit-call score of the fitted dose curve at least 0.9, where 1 is the maximum). The gist of the method: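 Transient HepG2 transfection, NR-Gal4 chimera driving GAL4-UAS reporters; 24 h compound exposure; total RNA, oligo(dT) RT, PCR, fluorescent primer extension, capillary electrophoresis. Upward direction vs DMSO control.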

The target in assay [18] is human Retinoic Acid Receptor beta (RARb), RARB (gene 5915) (UniProt P10826). Description: ATG_RARb_TRANS: Attagene TRANS-FACTORIAL HepG2 Assay for human Retinoic Acid Receptor beta (AID 2283004; active = hit-call score of the fitted dose curve at least 0.9, where 1 is the maximum). In outline:
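Readout is reporter mRNA induction: RNA reverse-transcribed, PCR-amplified, FAM-labelled, HpaI-cut and resolved by capillary electrophoresis. Transiently transfected HepG2 cells carrying exogenous NR–Gal4 chimeras were dosed for 24 h; activity fitted upward relative to DMSO.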

Assay [19] concerns the target Retinoic acid receptor alpha (Homo sapiens) (UniProt P10276). Description: ATG_RARa_TRANS: Attagene TRANS-FACTORIAL HepG2 Assay for human Retinoic Acid Receptor alpha (RARa) (AID 2283005; active = hit-call score of the fitted dose curve at least 0.9, where 1 is the maximum). In outline: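 HepG2 transiently transfected with multiplex GAL4-UAS reporter units including a human RARa–GAL4 chimera; 24 h compound exposure. Reporter mRNA quantified by RT-PCR, 6-FAM labeling and capillary electrophoresis; gain of signal versus DMSO.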

Structures are written as SMILES. Results filed as inconclusive are left out. Where a structure was tested more than once in an assay, its records may differ in their call. Active and inactive are the calls of the source. Rule for the calls, unless noted: active = hit-call score of the fitted dose curve at least 0.9, where 1 is the maximum; inactive = score below 0.9.

human Thyroid Receptor alpha (THRa1), THRA (gene 7067), sequence (P10827 whole entry, looked up, the tested form may be a part): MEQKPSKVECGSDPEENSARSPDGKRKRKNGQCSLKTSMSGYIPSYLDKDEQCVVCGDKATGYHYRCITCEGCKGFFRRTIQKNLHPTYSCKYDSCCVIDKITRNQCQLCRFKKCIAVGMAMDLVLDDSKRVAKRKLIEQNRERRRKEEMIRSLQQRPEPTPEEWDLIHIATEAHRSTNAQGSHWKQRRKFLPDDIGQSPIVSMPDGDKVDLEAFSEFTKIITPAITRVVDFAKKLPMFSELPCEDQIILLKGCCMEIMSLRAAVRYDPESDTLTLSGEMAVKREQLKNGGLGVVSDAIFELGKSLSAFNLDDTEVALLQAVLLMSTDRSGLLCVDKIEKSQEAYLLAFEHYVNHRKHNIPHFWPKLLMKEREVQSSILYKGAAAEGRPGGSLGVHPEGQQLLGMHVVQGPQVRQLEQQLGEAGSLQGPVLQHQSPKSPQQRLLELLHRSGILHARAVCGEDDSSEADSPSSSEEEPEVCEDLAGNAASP
human Peroxisome Proliferator-activated Receptor delta (PPARd), PPARD (gene 5467), sequence (Q03181 whole entry, looked up, the tested form may be a part): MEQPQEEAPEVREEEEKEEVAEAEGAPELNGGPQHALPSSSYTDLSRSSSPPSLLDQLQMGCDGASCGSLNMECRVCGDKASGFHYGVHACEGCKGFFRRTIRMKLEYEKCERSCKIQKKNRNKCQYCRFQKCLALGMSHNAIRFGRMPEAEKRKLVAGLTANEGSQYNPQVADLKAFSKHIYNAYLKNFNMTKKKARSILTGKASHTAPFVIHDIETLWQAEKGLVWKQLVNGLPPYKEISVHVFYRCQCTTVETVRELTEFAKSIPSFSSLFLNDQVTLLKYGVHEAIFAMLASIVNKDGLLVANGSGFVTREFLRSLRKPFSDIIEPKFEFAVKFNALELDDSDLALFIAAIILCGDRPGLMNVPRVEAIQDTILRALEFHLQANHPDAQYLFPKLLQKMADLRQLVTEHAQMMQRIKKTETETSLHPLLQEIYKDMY
human Retinoid X Receptor beta (RXRb), RXRB (gene 6257), sequence (P28702 whole entry, looked up, the tested form may be a part): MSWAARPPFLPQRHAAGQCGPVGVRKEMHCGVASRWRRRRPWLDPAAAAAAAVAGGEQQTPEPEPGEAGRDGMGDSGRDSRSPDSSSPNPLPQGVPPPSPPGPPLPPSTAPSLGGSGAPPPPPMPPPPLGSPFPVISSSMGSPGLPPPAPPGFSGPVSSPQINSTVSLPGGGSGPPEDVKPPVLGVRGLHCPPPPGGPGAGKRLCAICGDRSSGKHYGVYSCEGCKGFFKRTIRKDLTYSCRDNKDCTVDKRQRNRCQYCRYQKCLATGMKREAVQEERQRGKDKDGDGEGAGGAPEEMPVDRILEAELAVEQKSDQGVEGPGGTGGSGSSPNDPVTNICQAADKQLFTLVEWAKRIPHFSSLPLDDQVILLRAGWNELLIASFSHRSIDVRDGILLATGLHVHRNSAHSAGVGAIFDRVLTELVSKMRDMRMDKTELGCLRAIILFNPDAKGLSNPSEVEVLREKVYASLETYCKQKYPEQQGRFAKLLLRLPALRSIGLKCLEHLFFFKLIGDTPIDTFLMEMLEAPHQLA
human RAR-related Orphan Receptor beta (RORb), RORB (gene 6096), sequence (Q92753 whole entry, looked up, the tested form may be a part): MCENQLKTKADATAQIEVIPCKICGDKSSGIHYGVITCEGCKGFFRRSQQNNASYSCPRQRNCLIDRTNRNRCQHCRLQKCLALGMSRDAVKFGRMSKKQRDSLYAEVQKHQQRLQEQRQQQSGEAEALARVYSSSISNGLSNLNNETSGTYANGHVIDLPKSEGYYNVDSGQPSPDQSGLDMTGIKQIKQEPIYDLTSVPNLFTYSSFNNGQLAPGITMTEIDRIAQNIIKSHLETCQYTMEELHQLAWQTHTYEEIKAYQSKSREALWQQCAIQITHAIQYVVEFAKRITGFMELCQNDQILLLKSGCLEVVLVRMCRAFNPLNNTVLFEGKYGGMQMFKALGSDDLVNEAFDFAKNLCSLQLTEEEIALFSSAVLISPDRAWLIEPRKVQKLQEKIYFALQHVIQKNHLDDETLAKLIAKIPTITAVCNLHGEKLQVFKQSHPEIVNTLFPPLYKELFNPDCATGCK
human RAR-related Orphan Receptor gamma (RORg), RORC (gene 6097), sequence (P51449 whole entry, looked up, the tested form may be a part): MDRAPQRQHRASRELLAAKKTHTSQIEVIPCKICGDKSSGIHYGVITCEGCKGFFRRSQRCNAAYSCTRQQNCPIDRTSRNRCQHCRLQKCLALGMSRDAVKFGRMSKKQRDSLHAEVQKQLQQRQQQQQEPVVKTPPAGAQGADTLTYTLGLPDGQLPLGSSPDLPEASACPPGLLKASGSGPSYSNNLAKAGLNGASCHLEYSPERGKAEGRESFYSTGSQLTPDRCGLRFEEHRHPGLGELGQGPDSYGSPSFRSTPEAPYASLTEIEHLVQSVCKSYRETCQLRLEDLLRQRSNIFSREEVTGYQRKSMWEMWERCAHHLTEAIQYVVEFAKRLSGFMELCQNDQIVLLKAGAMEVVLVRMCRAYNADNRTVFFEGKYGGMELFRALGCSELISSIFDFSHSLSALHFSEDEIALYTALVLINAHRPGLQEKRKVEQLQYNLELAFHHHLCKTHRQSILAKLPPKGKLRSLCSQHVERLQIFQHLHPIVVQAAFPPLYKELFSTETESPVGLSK
E-selectin (Homo sapiens), sequence (P16581 whole entry, looked up): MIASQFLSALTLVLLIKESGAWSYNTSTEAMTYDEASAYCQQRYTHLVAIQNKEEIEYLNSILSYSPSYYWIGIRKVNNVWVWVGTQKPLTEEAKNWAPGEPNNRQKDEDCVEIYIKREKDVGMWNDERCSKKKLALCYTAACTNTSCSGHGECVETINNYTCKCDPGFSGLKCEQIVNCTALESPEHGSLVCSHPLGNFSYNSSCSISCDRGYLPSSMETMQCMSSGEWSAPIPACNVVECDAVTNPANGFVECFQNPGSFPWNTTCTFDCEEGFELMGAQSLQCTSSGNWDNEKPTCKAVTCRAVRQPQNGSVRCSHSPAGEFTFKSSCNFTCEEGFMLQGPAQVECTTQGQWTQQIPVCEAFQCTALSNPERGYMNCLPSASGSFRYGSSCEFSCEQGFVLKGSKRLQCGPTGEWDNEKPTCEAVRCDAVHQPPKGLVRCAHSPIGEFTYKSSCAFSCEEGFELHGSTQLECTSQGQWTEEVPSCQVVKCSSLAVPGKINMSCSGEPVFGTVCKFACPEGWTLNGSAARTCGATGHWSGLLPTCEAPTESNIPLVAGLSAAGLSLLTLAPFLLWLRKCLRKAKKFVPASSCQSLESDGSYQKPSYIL
Nuclear receptor subfamily 1 group I member 2 (Homo sapiens), sequence (O75469 whole entry, looked up, the tested form may be a part): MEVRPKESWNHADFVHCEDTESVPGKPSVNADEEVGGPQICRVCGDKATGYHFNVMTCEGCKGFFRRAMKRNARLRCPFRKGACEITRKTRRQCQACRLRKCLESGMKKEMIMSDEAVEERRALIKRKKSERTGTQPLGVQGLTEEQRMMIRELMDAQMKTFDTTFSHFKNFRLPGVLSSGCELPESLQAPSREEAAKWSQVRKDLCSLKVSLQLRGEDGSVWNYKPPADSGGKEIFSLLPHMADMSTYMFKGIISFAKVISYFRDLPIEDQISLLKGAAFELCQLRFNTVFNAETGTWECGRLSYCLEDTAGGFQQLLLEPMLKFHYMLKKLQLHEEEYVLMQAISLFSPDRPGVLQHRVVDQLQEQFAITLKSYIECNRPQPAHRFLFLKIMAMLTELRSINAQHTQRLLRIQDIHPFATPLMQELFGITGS
Retinoic acid receptor RXR-alpha (Homo sapiens), sequence (P19793 whole entry, looked up, the tested form may be a part): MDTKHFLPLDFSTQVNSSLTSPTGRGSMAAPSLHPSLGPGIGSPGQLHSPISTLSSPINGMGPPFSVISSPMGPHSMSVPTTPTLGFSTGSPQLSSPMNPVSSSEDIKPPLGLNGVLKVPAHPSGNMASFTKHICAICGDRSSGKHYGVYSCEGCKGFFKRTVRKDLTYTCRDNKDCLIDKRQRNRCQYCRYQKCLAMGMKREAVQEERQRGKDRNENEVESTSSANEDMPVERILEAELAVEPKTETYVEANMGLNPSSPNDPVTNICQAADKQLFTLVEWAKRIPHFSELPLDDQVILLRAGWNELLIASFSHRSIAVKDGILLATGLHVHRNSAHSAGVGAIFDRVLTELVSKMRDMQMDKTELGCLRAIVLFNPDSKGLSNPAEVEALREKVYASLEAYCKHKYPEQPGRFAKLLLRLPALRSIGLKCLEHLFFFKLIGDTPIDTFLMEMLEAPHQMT
human Retinoic Acid Receptor beta (RARb), RARB (gene 5915), sequence (P10826 whole entry, looked up, the tested form may be a part): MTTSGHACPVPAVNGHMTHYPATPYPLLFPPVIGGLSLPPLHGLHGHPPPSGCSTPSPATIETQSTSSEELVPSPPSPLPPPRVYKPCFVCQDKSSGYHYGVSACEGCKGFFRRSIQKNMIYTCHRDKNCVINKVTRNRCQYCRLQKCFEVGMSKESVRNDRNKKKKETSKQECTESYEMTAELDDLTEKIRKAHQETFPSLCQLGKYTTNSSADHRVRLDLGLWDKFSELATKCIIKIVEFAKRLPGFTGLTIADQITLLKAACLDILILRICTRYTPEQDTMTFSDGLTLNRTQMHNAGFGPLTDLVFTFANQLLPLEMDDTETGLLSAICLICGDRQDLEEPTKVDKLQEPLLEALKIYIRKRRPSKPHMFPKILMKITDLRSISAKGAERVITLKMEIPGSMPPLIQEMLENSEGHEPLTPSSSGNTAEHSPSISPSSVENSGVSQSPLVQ
Retinoic acid receptor alpha (Homo sapiens), sequence (P10276 whole entry, looked up, the tested form may be a part): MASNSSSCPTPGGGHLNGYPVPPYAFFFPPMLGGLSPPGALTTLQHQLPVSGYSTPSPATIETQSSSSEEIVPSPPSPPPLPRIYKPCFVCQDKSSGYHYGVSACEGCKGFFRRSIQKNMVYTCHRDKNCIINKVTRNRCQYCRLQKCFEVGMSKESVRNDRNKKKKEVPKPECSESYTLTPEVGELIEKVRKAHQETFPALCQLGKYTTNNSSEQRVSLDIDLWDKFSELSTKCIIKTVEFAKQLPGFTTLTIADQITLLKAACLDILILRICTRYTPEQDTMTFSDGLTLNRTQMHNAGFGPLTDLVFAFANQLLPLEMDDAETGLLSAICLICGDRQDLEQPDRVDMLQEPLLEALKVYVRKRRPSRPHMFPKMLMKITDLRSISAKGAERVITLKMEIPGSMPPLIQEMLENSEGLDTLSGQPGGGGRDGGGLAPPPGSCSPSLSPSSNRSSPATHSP

As to `Nc1ccn([C@@H]2O[C@H](CO)[C@@H](O)[C@@H]2O)c(=O)n1`, the call in assay [1], in assay [2], in assay [4], in assay [5], in [6] and in assay [7] was inactive. Also, the outcome in [8], in assay [9], in assay [10] and in assay [11] was inactive. For the same molecule, in assay [3], the AC50 was 0.519 µM (active).

With `OCCNCCO`, the call in assay [1], in assay [2], in assay [3], in [12], in assay [13] and in assay [7] was inactive. The result in [9], in assay [10] and in assay [11] was inactive.

Consider `CCCCN1C(=O)[C@@H]([C@H](O)C2CCCCC2)NC(=O)C12CCN(Cc1ccc(Oc3ccc(C(=O)O)cc3)cc1)CC2`, for which the outcome in [1], in assay [2], in assay [14], in assay [6], in assay [10] and in [11] was inactive. The AC50 is 28.2 µM (active) in assay [3], 14.9 µM (active) in assay [7] and 32.1 µM (active) in assay [9].

For the molecule `CCCCCOC(C)=O`, the outcome in assay [1], in assay [2], in assay [15], in assay [16], in assay [17] and in assay [13] was inactive. Further, the outcome in [6], in assay [7], in assay [9], in [10] and in assay [11] was inactive. For the same molecule, the AC50 in assay [3] is 20.8 µM (active).

Turning to `CCn1nc(C)c2c1C(=O)NCC(c1ccc(O)cc1)=N2`, the molecule was called inactive in assay [1], in [2], in [14], in [5], in assay [17] and in assay [7]. In addition, the result in assay [8], in assay [9], in assay [10] and in assay [11] was inactive. Besides, the AC50 in assay [3] is 20 µM (active).

`CCCCOC(=O)c1ccccc1`: the result in assay [1], in assay [2], in assay [3], in assay [14], in assay [12] and in [5] was inactive. Moreover, the result in assay [13], in [6], in [7], in assay [9], in assay [10] and in assay [11] was inactive.

For the molecule `FC(F)(F)C(F)(F)C(F)(F)C(F)(F)C(F)(F)C(F)(F)I`, the result in assay [1], in assay [2], in assay [3], in assay [14], in assay [15] and in assay [16] was inactive. Further, the molecule was classed as inactive in assay [12], in assay [5], in assay [7], in [8], in assay [9] and in assay [10]. Also, the result in assay [11] was inactive. For the same molecule, in [5], the AC50 is 91.3 µM (active).

As for `NCC(F)(F)C(F)(F)C(F)(F)C(F)(F)F`, the molecule was classed as inactive in assay [1], in [2], in [3], in assay [14], in assay [15] and in assay [16]. Besides, the outcome in assay [12], in assay [5], in assay [17], in assay [7], in assay [8] and in assay [9] was inactive. The result in assay [10] and in assay [11] was inactive.

On to `O=C(O)c1cccc(C(=O)O)c1`, for which the result in [2], in [18], in assay [19], in assay [3], in assay [12] and in assay [17] was inactive. In addition, the outcome in assay [7], in [9], in assay [10] and in [11] was inactive.

On to `NC(=O)N1c2ccccc2C=Cc2ccccc21`, for which the result in assay [2], in assay [18], in assay [19], in [3], in assay [14] and in assay [4] was inactive. For the same molecule, the call in assay [12], in [17], in assay [7], in [8], in assay [9] and in assay [10] was inactive. Moreover, the result in assay [11] was inactive.

What is called AC50 is the concentration at which the activity in the assay is half-maximal.
